Rows were chosen to be rich in hits. Some 19% of all compounds tested hit in one or more screens of this group.
HT1080-NT tox: qHTS for induction of synthetic lethality in tumor cells producing 2HG: qHTS for the HT-1080-NT fibrosarcoma cell line. HT-1080-NT fibrosarcoma viability, CellTiter-Glo ATP luminescence, 48 h. Potency, µM (series often up to 46.1 µM), without a hit: at the highest dose activity, negative = less viability, hits mostly cytotoxic. 360,000 tested, 1.6% active. AID 686970, 2013;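 note: NT is the 2HG producing partner of a matched IDH1 knockdown line; potency is the fitted concentration of half-maximal effect; 0% = DMSO-treated cells and -100% = media-only wells without cells; nearly all actives have a fitted effect of over 55% in size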
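Compounds were tested in concentration-response format on HT-1080-NT cells for 48 hours at 37 degrees C. Cell viability came from CellTiter-Glo luminescence; curves were classified by r2, response magnitude and activity.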
HT1080 IDH1KD tx: qHTS for induction of synthetic lethality in tumor cells producing 2HG: qHTS for the HT-1080-IDH1KD cell line; HT-1080 IDH1 knockdown viability, ATP luminescence, 48 h; 360,000 tested, 2% active; Potency, µM (top dose mostly 46.1 µM), without a hit: at the highest dose activity, negative = toxicity, hits mostly cytotoxic; AID 686971, 2013;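 note: potency is the fitted concentration of half-maximal effect; 0% = DMSO wells and -100% = cell-free medium wells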
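CellTiter-Glo luminescence after 48 h compound exposure at 37 degrees C of IDH1-knockdown HT-1080 cells in 5% FBS RPMI. %Activity scaled between DMSO wells and cell-free media wells, with curves fitted and assigned curve classes.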
IL1B secr inh: qHTS for Inhibitors of Inflammasome Signaling: IL-1-beta AlphaLISA Primary Screen; activity change, % at 57.5 µM; AID 743279, 2014; 360,000 tested, 4.7% active; THP-1 LPS/ATP IL-1B secretion, AlphaLISA, 16 h; hits give low values; in the data active = activity change below about -50%; inconclusive = mostly about -30% to -49%
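THP-1 cells pretreated 1 hr with compounds (up to 57.5 uM final), then stimulated with LPS (250 ng/mL final) plus ATP (1.25 mM final); secreted IL-1B measured by AlphaLISA after 16 hr, decreased signal indicating inhibition.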
TDP1 cell CPT: qHTS for Inhibitors of human tyrosyl-DNA phosphodiesterase 1 (TDP1): qHTS in cells in presence of CPT | Potency, µM (titrated, usually from 46.2 µM), inactives show at the top dose activity change, negative = growth inhibition, actives largely listed as inhibitors | 420,000 tested, 12% active | chicken DT40 Tdp1-/-;hTDP1 cells + 20 nM CPT, ATP luminescence, 48 h; note: potency is the fitted concentration of half-maximal effect; nearly all actives have a fitted effect of over 55% in size
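Cell growth measured by CellTiter-Glo luminescence after a minimum 48 h, 37 C compound exposure with 20 nM CPT in Tdp1-knockout DT40 cells stably expressing hTDP1, seeded 400/well; qHTS titration format.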
DT40 TDP1 no CPT: qHTS for Inhibitors of human tyrosyl-DNA phosphodiesterase 1 (TDP1): qHTS in cells in absence of CPT | DT40 Tdp1-/- hTDP1 cells, no CPT, ATP luminescence, 48 h | Potency, µM (titrated, usually from 46.2 µM), for the others: at the highest dose activity change, negative = growth inhibition, usual class: inhibitors | 420,000 tested, 15% active; note: potency is the fitted concentration of half-maximal effect; nearly all actives have a fitted effect of over 55% in size
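Growth of hTDP1-complemented DT40 Tdp1-knockout cells is measured by ATP luminescence after at least 48 hr compound exposure at 37 °C, with DMSO substituting for the 20 nM CPT used in the parallel screen.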
Numbers without * were called inactive; ? = inconclusive; / = not tested or not shown; [ ] = dose if it differs, or a comment. Unless noted, calls come from the whole dose curve; as a rule, active = well fitted curve in the direction sought with a large enough effect; inconclusive = small, poorly fitted or top-dose-only effect, or another doubt; inactive = no such curve, though single readings can be large; an effect the other way counts as inactive or inconclusive. Unless noted, % is set by controls: 0 for no effect and ±100 for the full control effect.

SMILES	HT1080-NT tox	HT1080 IDH1KD tx	IL1B secr inh	TDP1 cell CPT	DT40 TDP1 no CPT
O=C(CS(=O)(=O)c1ccccc1)NCc1ccc(Cl)cc1	20.4%	17.6%	8.7	-11.2%	10.1%
COc1cccc2c(=O)cc(C)n(CC(=O)Nc3cccc(C)c3)c12	-9.2%	?	8.0	?	18.4µM*
O=C(CN1C(=O)C2CCCCN2c2ccc(C(=O)N3CCCC3)cc21)NCc1ccccc1 (stereo not drawn)	/	/	/	-29.2%	?
Brc1ccc(/C=N/Nc2nc3ccccc3o2)cc1	6.1%	24.2%	-10.4	-23.7%	-3.6%
Cc1ccc([N+](=O)[O-])cc1CN1CCN(c2ncc(Cc3ccccc3)cn2)CC1	-14.6%	?	58.1	?	?
Cc1noc(C)c1C(=O)Nc1cccc2ncccc12	3.8%	-0.4%	7.4	6.8%	-21.2%
COC(=O)C1CCN(CC(=O)Nc2cc(C)c3c(=O)oc4ccccc4c3n2)CC1	/	/	/	-4.5%	?
CC(/C=N\NC(=O)Cn1cncn1)=C/c1ccc(C(C)C)cc1	-6.8%	-0.1%	19.5	5.8%	-5.5%
CCC(=O)N1c2ccccc2CC1C(=O)NCCc1cc(OC)c(OC)c(OC)c1 (stereo not drawn)	/	/	/	-16.2%	-13.5%
CCN1CCN(c2ccc(S(=O)(=O)N3CCCCC3)cc2NC(=O)COc2ccc(Cl)c(C)c2)CC1	-4.0%	-14.3%	-12.2	16.4µM*	13µM*
O=C(CSc1nnc(-c2ccco2)c(-c2ccco2)n1)Nc1ccccc1	-5.4%	-0.9%	-57.5*	?	?
COc1ccc(C(=O)CN2CCN(CCN3C(=O)c4cccc5cccc(c45)C3=O)CC2)cc1	-26.9%	-29.7%	-20.5	?	20.6µM*
CCOC(=O)COc1ccc(CC)cc1C(=O)c1ccn2nc(-c3ccccc3)cc2n1	/	/	/	14.6µM*	23.1µM*
CCN(CC(=O)NCc1ccc(Cl)cc1)C(=O)c1cccc(S(=O)(=O)Nc2ccc(OC)cc2)c1	0.7%	5.4%	-7.7	?	10.3µM*
CCOc1ccc2c(c1)C(c1ccccc1)=NNC(c1ccccc1)=N2	7.8%	1.7%	6.3	?	?
COC(=O)CCC(=O)Nc1sc2c(c1C#N)CCCC2	-5.5%	-13.0%	10.8	4.61µM*	4.61µM*
Cc1c(/C=N/NC(=O)c2cccnc2)c2ccccc2n1Cc1ccccc1	?	?	55.9	11.6µM*	7.31µM*
Cc1nn2c(=O)cc(COC(=O)c3cccc(NC(=O)c4ccc(C(C)(C)C)cc4)c3)nc2s1	/	/	/	3.7%	0.0%
CCN(c1ccccc1)S(=O)(=O)c1cc(NC(=O)CN2CCN(C)CC2)ccc1Cl	-17.3%	-11.9%	-21.8	?	?
CC(=O)c1ccc(/C=C/c2nc3ccccc3n2C)o1	-12.6%	-11.0%	6.3	?	?
COCCN(C(=O)c1ccccc1F)c1nc(-c2ccc(OC)cc2)cs1	-20.4%	-15.5%	?	-3.1%	?
Cc1cc(NC(=O)CSc2nnc(C)n2C)no1	22.9%	-5.9%	0.6	-0.4%	1.4%
COc1cccc(CNC(=O)COC(=O)CCS(=O)(=O)c2ccc(C)cc2)c1	-8.5%	-10.4%	9.7	6.2%	-4.2%
COC(=O)c1ccc(C(=O)OC)c(NC(=O)CN(C)Cc2ccccc2)c1	-3.7%	-16.8%	7.6	-29.8%	16.4µM*
CCOC(=O)c1[nH]c(C)c(C(=O)OC)c1C	5.8%	15.2%	/	3.0%	8.2%
SMILES	HT1080-NT tox	HT1080 IDH1KD tx	IL1B secr inh	TDP1 cell CPT	DT40 TDP1 no CPT
CCCCN(C)C(=O)C1CCCN(c2ncnc3onc(C)c23)C1 (stereo not drawn)	/	/	/	5.17µM*	1.84µM*
COc1ccccc1C(=O)N/C(=C\c1cn(S(=O)(=O)N(C)C)c2ccccc12)C(=O)N1CCN(C)CC1	-2.4%	-0.4%	?	25.9µM*	?
Cc1nc2ccccc2n1CC(=O)NN	-7.3%	-0.9%	14.0	-10.8%	4.0%
O=C(Nc1ccc(OC(F)(F)F)cc1)c1ccccc1-n1cnnn1	1.4%	-2.4%	-28.8	2.5%	7.0%
C[C@H](CO)N1C[C@H](C)[C@@H](CN(C)Cc2ccc(-c3ccccc3)cc2)Oc2c(NS(=O)(=O)c3cccs3)cccc2C1=O	-28.2%	-8.6%	?	18.4µM*	?
Cc1c(/C=N/NC(N)=O)c2ccccn2c1C(=O)c1ccc(F)cc1	-14.5%	-27.5%	-70.1*	?	9.2µM*
COc1ccc(S(=O)(=O)c2cnc3ccc(OC)cc3c2N2CCC3(CC2)OCCO3)cc1	-23.2%	-27.5%	?	8.2µM*	3.26µM*
CC1(C(=O)NS(=O)(=O)c2ccc(F)cc2F)CCN1C(=O)Cc1cccc2ccccc12 (stereo not drawn)	6.9%	22.8%	38.7	2.8%	-0.9%
O=C1C(O)=C(O)C(=O)c2ccccc21	-19.7%	-17.3%	22.7	?	?
CC(C)(C)C1CCC(OC(=O)C[N+]2(C)CCCCC2)CC1 (stereo not drawn)	-0.5%	-4.9%	-6.5	?	10.3µM*
CCOc1ccc(NS(=O)(=O)c2ccc(C(=O)NC3CCC(O)CC3)cc2)cc1 (stereo not drawn)	-15.2%	-25.7%	19.1	-26.1%	-10.3%
Nc1nc2ccc(Br)cc2s1	-1.0%	3.1%	-2.5	-11.8%	-29.9%
Cc1ccc(C(=O)NCC2(c3ccccc3)CCCC2)cc1	-6.4%	-0.3%	-11.5	11.6µM*	11.6µM*
Cc1cc(C(=O)N2CCc3ccccc32)n(-c2ccccc2)n1	?	?	36.1	?	18.4µM*
O=C(C[n+]1ccccc1)N/N=C/c1cccs1	3.2%	19.4%	11.0	-6.5%	-7.8%
Cc1ccc(C(=O)N/N=C/c2c(O)ccc3ccccc23)cn1	?	?	95.5	3.26µM*	2.91µM*
Cc1ccc2c(c1)CCO[C@@]21O[C@H](CCO)C[C@H](O)[C@H]1O	8.7%	9.6%	28.5	-13.9%	-10.4%
CCOC(=O)CNC(=O)CSc1nc(-c2ccccc2)ns1	-1.0%	-3.5%	12.4	?	?
COc1cc(/C=C/C(=O)c2ccc([N+](=O)[O-])o2)ccc1O	18.4µM*	?	-60.1*	0.92µM*	0.517µM*
COc1ccc(-c2cnc(C)o2)cc1S(=O)(=O)Nc1ccc(C)c(F)c1	/	/	/	2.59µM*	2.59µM*

Bioassay records from PubChem.
